Source: PubChem BioAssay
In the library only some 3.8% were active in any assay of this set; here they are far more common.
GDH-TPI counter-1: GDH-TPI coupling enzyme inhibitors, primary screen, artefact control for M. tuberculosis FBA inhibitor project, biochemical, absorbance, full deck; GDH-TPI coupled enzyme counterscreen, NADH absorbance; inhibition, % at 4.8 µM; 360,000 compounds, 1.2% hits; in the data active means inhibition above about 30%;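 further: 0% = DMSO wells and 100% = wells lacking the enzyme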
PrPC TRFRET: inhibitors of human cell surface prion protein PrPC, primary screen, cell-based, TR-FRET; Major prion protein (Homo sapiens), P04156; TR-FRET read-out; inhibition, % at 13.8 µM; 370,000 compounds, 0.43% hits; AID 720596, 2013; in the data active means inhibition above about 24%; further: 0% = median of the test wells and 100% = reference compound wells
PrP 5UTR inh: inhibition of PrP 5' UTR reporter expression; cell-based PrP 5' UTR mRNA reporter, plate reader; inhibition, % (concentration not given with the values); 340,000 compounds, 0.35% hits; AID 488862, 2010; in the data active means inhibition above about 52%; further: 0 = median of the neutral control wells
FBA Mtb inh: Mtb FBA enzyme inhibitors, primary screen, biochemical, fluorescence, strain H37Rv. purified M. tuberculosis FBA, fluorescence read-out. inhibition, % at 1 µM. 360,000 compounds, 2.3% hits. AID 588726, 2011;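 further: 0% = vehicle and 100% = reference inhibitor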
Target sequence (P9WQA3 whole entry, looked up): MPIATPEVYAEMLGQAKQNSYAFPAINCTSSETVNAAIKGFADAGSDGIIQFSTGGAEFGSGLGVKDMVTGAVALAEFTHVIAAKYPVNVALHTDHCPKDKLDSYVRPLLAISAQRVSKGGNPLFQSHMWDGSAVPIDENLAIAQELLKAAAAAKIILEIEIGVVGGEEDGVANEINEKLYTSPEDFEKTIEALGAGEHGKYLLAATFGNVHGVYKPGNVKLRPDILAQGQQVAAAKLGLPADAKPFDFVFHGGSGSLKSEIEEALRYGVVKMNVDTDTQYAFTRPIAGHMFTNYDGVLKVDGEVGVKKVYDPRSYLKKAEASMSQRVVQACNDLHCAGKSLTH
Mtb hypoxia rep: PubChem AID 1159583; M. tuberculosis hypoxia-regulated fluorescent reporter, fluorescence; fluorescence inhibition, % (test concentration not listed); 300,000 compounds, 0.1% hits; in the data active means fluorescence inhibition mostly above about 23%, no sharp cut-off; inactive means mostly below about 17%
Y pestis TopoI: Yersinia pestis topoisomerase I inhibitors, primary screen, biochemical, cleavage product accumulation, plate reader, single point. DNA topoisomerase I (Yersinia pestis CO92). Y. pestis Topo-I cleavage product accumulation. activity, % at 10 µM. 360,000 compounds, 0.064% hits. AID 504884, 2011; in the data active means activity above about 50%, passing the limit was not always enough
Mtb FBA inh conf: M. tuberculosis aldolase blockers, biochemical, fluorescence, strain H37Rv, confirmation; purified M. tuberculosis FBA, fluorescence read-out; 5,600 compounds, 78% hits; AID 651616, 2012; inhibition, % at 1 µM; shares compounds with FBA Mtb inh;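 further: 0% = vehicle wells and 100% = reference inhibitor wells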
GDH-TPI counter-2: GDH-TPI coupling enzyme inhibitors, artefact control for M. tuberculosis FBA inhibitor project, biochemical, fluorescence, high throughput; shares compounds with FBA Mtb inh; 5,600 compounds, 81% hits; AID 652141, 2013; inhibition, % at 1 µM; GDH-TPI coupled enzyme counterscreen; in the data active means inhibition above about 10%
GDH-TPI dose: GDH-TPI coupling enzyme inhibitors, dose response, artefact control for M. tuberculosis FBA inhibitor project, biochemical, fluorescence, IC50; shares compounds with FBA Mtb inh; GDH-TPI coupled enzyme assay, artifact counterscreen; IC50, µM; 170 compounds, 79% hits; AID 652145, 2013; call rule not given here
Active calls of the source: *; / = no result shown; + = active, no number. Unless noted, no stated cut-off is given here; in the data, active means inhibition above about 27%; inactive means the rest.

SMILES	GDH-TPI counter-1	PrPC TRFRET	PrP 5UTR inh	FBA Mtb inh	Mtb hypoxia rep	Y pestis TopoI	Mtb FBA inh conf	GDH-TPI counter-2	others
COC(=O)C1CC1C(NC(=O)C1CC1C(NC(=O)OCc1ccccc1)c1ccccc1)c1ccccc1 (stereo unspecified)	/	/	/	/	0.8	/	/	/
CCCCn1c(=O)[nH]c(=O)c2c1nc(-c1ccccn1)n2CC	4.5	-2.1	-18.3	52.6*	0.9	4.0	32.6*	32.9*
Nc1nnc(/C=C/c2ccccc2Cl)s1	6.4	-6.5	-25.5	28.1*	6.5	-0.1	15.4	-0.3	GDH-TPI dose=3.92*
CC(=O)Nc1cccc(NC(=O)Cc2cccs2)c1	12.8	-0.3	-6.5	0.5	-0.5	-8.6	/	/
CS(=O)(=O)NN1C(=O)c2ccccc2NC1c1cccc2cccnc12 (stereo unspecified)	0.7	-3.5	-16.9	5.1	1.9	1.4	/	/
Cc1cc(C)c2c(N)c(C(=O)Nc3ccccc3Br)sc2n1	10.8	7.8	-47.6	42.4*	2.1	3.6	152.3*	117.0*
NC(=O)C1CCCCNc2c(F)cc([N+](=O)[O-])cc2C(=O)NC(CC(=O)O)C(=O)NC(CCC(=O)O)C(=O)N1 (stereo unspecified)	/	/	/	/	2.7	/	/	/
CCCCC(=O)NN=C(C)C1=C(C)C(C)(C)OC1=O	/	/	/	/	-0.7	/	/	/
Cc1ccc(-n2nc3ccc(NC(=O)C(C)C)cc3n2)cc1	-1.6	-2.6	-69.9	23.0	1.9	-2.1	/	/
FC(F)(F)c1ccc(Sc2nnc(-c3cccs3)n2CC2CCCO2)nc1 (stereo unspecified)	6.1	8.6	-25.4	83.2*	17.2	4.7	98.5*	68.8*
O=c1cc(C(F)(F)F)c2cc3c4c(c2o1)CCCN4CCC3	0.7	-3.5	-12.0	12.9	/	-5.5	/	/
Cc1sc(-c2cccnc2)nc1OC(=O)C1CC1	7.4	-0.1	-4.3	28.1*	9.1	-1.9	+	+
COCCCn1c(C(=O)N2CC(C)OC(C)C2)cc2c(=O)n3cccc(C)c3nc21 (stereo unspecified)	26.8	/	5.7	73.7*	-17.0	-0.3	+	+
CN1CCN(c2cc(-c3ccccc3)nc3cc(-c4ccc(F)cc4)nn23)CC1	3.4	-12.0	-4.1	25.8	/	-10.2	/	/
O=C(NN=Cc1cc2c(cc1Br)OCO2)c1ccccn1	/	/	/	/	22.4	/	/	/
O=C(NN=Cc1ccc([N+](=O)[O-])cc1)c1ccc(NS(=O)(=O)c2cccs2)cc1	/	/	/	/	10.0	/	/	/
CN(CC(=O)Nc1ccc(Cl)c(S(=O)(=O)N(C)C)c1)Cc1ccccc1	1.5	2.3	-40.5	53.1*	7.7	22.1	+	+
O=C1c2ccccc2NC(c2ccc(-c3cccs3)o2)N1O (stereo unspecified)	14.7	0.9	-33.8	96.9*	12.1	2.5	78.8*	72.7*
CSc1nc2ncc3c(n2n1)CC1c2ccccc2CCN1C3=O (stereo unspecified)	10.1	-1.3	-11.6	53.5*	1.5	3.7	75.9*	58.0*
Cc1cc(C)n2c(nc3ccccc32)c1C(=O)NCc1ccccc1	7.3	-1.2	-14.5	48.2*	/	7.1	22.7	15.2*
COc1ccc(CNc2oc(-c3ccccc3)nc2C#N)cc1	17.8	-2.6	-9.1	91.9*	/	11.3	94.9*	73.3*
O=C(NN=Cc1ccc(F)cc1)c1ccncc1	/	/	/	/	24.0	/	/	/
Cc1cccc(C2=NN(c3ccccc3)[C@@H](C(=O)N3CCOC3=O)[C@@H]2c2ccc([N+](=O)[O-])cc2)c1	16.0	-4.5	-20.6	-5.5	/	-16.3	/	/
COC(=O)c1c(C(=O)OC)n(CCCN)c2ccc(C)cc12	1.2	-4.1	-7.5	98.4*	2.5	7.1	99.7*	63.1*
O=c1cc(-c2ccc(O)cc2)oc2c(C3OC(CO)C(O)C(O)C3O)c(O)c(C3OC(CO)C(O)C(O)C3O)c(O)c12 (stereo unspecified)	/	/	/	/	17.4	/	/	/
SMILES	GDH-TPI counter-1	PrPC TRFRET	PrP 5UTR inh	FBA Mtb inh	Mtb hypoxia rep	Y pestis TopoI	Mtb FBA inh conf	GDH-TPI counter-2	others
O=C(NN=Cc1coc2ccccc2c1=O)c1ccccc1Br	/	/	/	/	-0.1	/	/	/
Cc1cc(S(=O)(=O)NCC(C)C)ccc1OCC(=O)NCC1CCCO1 (stereo unspecified)	-11.7	3.3	0.6	-0.3	9.7	1.0	/	/
CCCCNc1c(-c2cccc(-c3ccc(OC)cc3)c2)nc2ccc(C)cn12	5.7	12.5	-23.4	30.7*	14.7	-1.5	6.6	2.3
Cn1ncn2c(=O)c3c(nc12)-c1ccccc1CC31CCCC1	6.9	-7.0	-24.3	43.7*	11.4	12.9	+	+
O=C(COc1ncnc2scc(-c3ccc(Cl)cc3)c12)NCc1ccco1	0.8	-1.5	-20.3	82.6*	/	-4.9	4.8	-2.4
Cc1ccc(Nc2cc(C)c3ccc(O)cc3n2)cc1C	3.9	5.2	/	13.3	/	-6.0	/	/
O=c1c(-c2ccccc2)coc2c(CN3CCCCC3)c(O)ccc12	36.4*	-1.6	-38.9	105.8*	20.7	3.8	89.6*	87.7*
COc1ccc(/C=N/Nc2nnc(Cc3ccc(OC)c(OC)c3)c(=O)[nH]2)cc1OC	30.5	9.4	7.9	-0.9	/	3.8	/	/
CCCn1c(CCC(=O)O)ccc1-c1ccc(OC)cc1	-0.7	7.8	-1.3	30.2*	6.0	0.4	+	+
CC(C)CC(NC(=O)c1[nH]cnc1C(=O)NC(Cc1ccccc1)C(=O)OC(C)(C)C)C(=O)OC(C)(C)C (stereo unspecified)	/	/	/	/	15.5	/	/	/
CCC(C)NC(=O)C(=Cc1ccco1)c1ccccc1 (stereo unspecified)	/	/	/	/	11.8	/	/	/
COc1ccc(C=NNC(=O)c2ccc(C)cc2)cc1CN1CCN(c2ccc(F)cc2)CC1	/	/	/	/	0.3	/	/	/
CC1(C(=O)N(c2ccccc2)C(C(=O)NC2CCCC2)c2ccccn2)CC(=O)N=C2C=CC=CN21 (stereo unspecified)	13.6	-3.8	-18.9	96.2*	6.0	-3.2	106.8*	80.8*
COc1ccc(-c2cc(C(F)F)n3ncc(C(=O)N4CCN(C)CC4)c3n2)cc1	16.7	-15.4	-18.1	29.5*	/	6.7	38.8*	33.7*
Cc1cc(C)n2ncc(C(=O)NCc3ccccc3)c2n1	13.0	-3.3	0.1	23.6	/	5.6	/	/
CCOC1OC(C(=O)NCc2ccccc2)=CC(c2ccccc2)C1CCCO (stereo unspecified)	/	/	/	/	2.1	/	/	/
COc1ccc(OC)c(NC(=O)CSc2nc3ccccc3cc2Cc2ccccc2)c1	20.0	6.0	-11.9	0.9	-0.6	3.9	/	/
O=C(Nc1cccc2ccccc12)c1ccc([N+](=O)[O-])cc1	4.2	-35.2	-40.0	-0.1	5.8	-7.3	/	/
